Compounds with a hit are over-represented: about 1.9% of the library has one in this group of screens.
eIF4H FP inh: inhibitors of RNA binding by human eIF4H; Q15056; hit rate 0.94% among 290,000; inhibition, % at 35 µM; eIF4H fluorescence polarization binding assay;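 further: calls also rest on retests at 20 µM and on dose response follow-up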
MLLE-PAM2 inh: inhibitors of microRNA-mediated deadenylation, human PABP1 MLLE binding. P11940. GST-MLLE / FITC-PAM2 fluorescence polarization. inhibition, % at 20 µM. hit rate 0.36% among 360,000; in the data active means inhibition above about 35%, passing the limit was not always enough;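 further: plate controls were DMSO wells with GST-MLLE for no effect and wells lacking GST-MLLE protein for full effect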
GRK2 inh: human GRK2 inhibition via aptamer displacement | hit rate 0.59% among 330,000 | P25098 | inhibition of aptamer binding, % at 10 µM | bead flow cytometry, FAM-aptamer displacement from GRK2;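 active means inhibition of aptamer binding above 40%, roughly 3 SD of noise, on plates passing a quality check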;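 further: median bead fluorescence of bound FAM aptamer so fluorescent compounds give negative values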
PERK inhibitor: inhibitors of human PERK kinase. Q9NZJ5. CHO PERK-DD fusion, SEAP luminescence translation reporter. inhibition, % at 5.6 µM. hit rate 0.17% among 220,000;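 active means inhibition above the mean inhibition of all tested compounds plus 3 SD, set separately per screening campaign, cut at about 2.9% in these data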;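 further: PERK kinase domain activated by AP20187 dimerizer at 100 nM; 0% = DMSO with dimerizer and 100% = rapamycin at 8.4 µM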
PABP polyA inh: PABP-poly(A) binding inhibition; P11940; PABP-poly(A) RNA binding, fluorescence polarization; inhibition, % at 35 µM; hit rate 1% among 290,000; AID 2014;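 further: calls also rest on retests at 20 µM and on dose response follow-up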
* marks the source's active call; other numbers are inactive results; ? = inconclusive; nt = no result shown; + = active, no number. Unless noted, how the calls were made is not given here.

SMILES	eIF4H FP inh	MLLE-PAM2 inh	GRK2 inh	PERK inhibitor	PABP polyA inh
CC(C)(C)C(=O)NC(=S)NNC(=O)c1sc2ccccc2c1Cl	9	21	49*	0	-15
Cc1c(C(=O)N/N=C/c2ccncc2)nnn1-c1nonc1N	nt	8	nt	nt	nt
CC(C)Nc1nc(NCCN2CCCC2)c2sc(-c3ccccc3)cc2n1	nt	-10	nt	nt	nt
O=C(/C=C/c1ccco1)c1ccc(NC(=O)C23CC4CC(CC(C4)C2)C3)cc1	?	-12	3	1	+
O=C(Cc1ccc(F)cc1)N1CCN=C1SCc1ccc([N+](=O)[O-])cc1	-13	38*	0	1	-6
CN(C)S(=O)(=O)c1cccc(NC(=O)COC(=O)/C=C/c2ccc(Br)o2)c1	?	-4	0	1	39*
CC1=CC(C)(C)[N+](C)(C)c2ccccc21	-8	-98	1	0	62*
CC1CCc2c(sc(NC(=O)c3ccc(N4C(=O)CCC4=O)cc3)c2C(N)=O)C1 (stereo not drawn)	nt	2	2	nt	nt
Cc1cccc(/C=N/n2c(C)nnc2C)c1	-2	19	2	3.1*	-14
Cc1cc(-n2ccnc2)n2c(nc3ccccc32)c1C#N	126	-20	0	1	120
CN1CCOCCOCCOCCN(C)C1=S	2	-41	1	0	2
CC1(OC(=O)c2cccs2)C(=O)C=C2C=C3CCCN3C=C2C1=O (stereo not drawn)	95*	0	21	nt	84*
CS(=O)(=O)c1ccc(C(=O)Nc2ccc(N3CCCC3)cc2)c(Cl)c1	82*	0	1	1	6.5*
COc1ccc(CC(=O)Nc2ccc(S(=O)(=O)Nc3cc(C)nc(C)n3)cc2)cc1OC	nt	10	nt	nt	nt
COc1cc2c(cc1OC)C(CNC(=O)C=Cc1ccccc1)C2 (stereo not drawn)	nt	-2	nt	nt	nt
O=C(O)C1Nc2c(cccc2C(F)(F)F)C2C=CCC12 (stereo not drawn)	80*	nt	75*	nt	61*
COc1ccccc1N1CCN(C(=O)[C@H](C)NS(=O)(=O)c2ccc3c(c2)OCCCO3)CC1	nt	41*	nt	nt	nt
Cc1ccc(OCC(=O)Nc2nnc(S(=O)(=O)N3CCCCC3)s2)cc1	83*	-58	0	nt	23*
COc1ccc(NS(=O)(=O)c2ccc(F)c(Cl)c2)cn1	?	47*	0	nt	?
CCCc1cc(C(=O)Nc2cc(Br)ccc2O)no1	-8	-7	0	3.1*	-6
CSc1ccccc1NC(=O)c1noc2c1CCC2	90*	29	10	1	26*
Cc1ccc(S(=O)(=O)OCC(=O)Nc2ccc(C(=O)O)c(O)c2)cc1	nt	44*	nt	nt	nt
CC(Cc1c[nH]c2ccccc12)C(=O)NCc1ccco1 (stereo not drawn)	99*	-4	0	nt	39
CC(=O)c1sc(C(=O)O)c(-c2ccco2)c1-c1ccco1	27	23	18	0	26
CCOC(=O)c1cc(CC)sc1NC(=O)c1ccc([N+](=O)[O-])c(N2CCOCC2)c1	-5	2	0	1	1
SMILES	eIF4H FP inh	MLLE-PAM2 inh	GRK2 inh	PERK inhibitor	PABP polyA inh
CCOC(=O)c1ccc(N2C(=O)CC(Sc3ncccn3)C2=O)cc1 (stereo not drawn)	-2	41*	3	nt	1
Nc1c(C(=O)c2ccc(Cl)cc2)oc2ccccc12	+	13	0	0	62*
CCC(C)N(C(=O)COc1ccc(NC(C)=O)cc1)C1CCS(=O)(=O)C1 (stereo not drawn)	-1	-10	0	0	2
CN(C)C(=O)c1ccc(NC(=O)c2cc(-c3ccco3)nc3ccccc23)cc1	77*	2	15	nt	40*
Cc1oc(C(C)(C)C)cc1C(N)=O	-4	4	0	3.0*	18
O=C(O)c1c2c(nc3ccccc13)/C(=C/c1ccc(OC(F)F)cc1)CCC2	9	6	0	nt	17
COC(=O)c1sccc1NC(=O)Nc1ccc(C(C)=O)cc1	-1	9	2	nt	4
N#Cc1ccccc1S(=O)(=O)N1CCN(CC(O)c2ccccc2)CC1 (stereo not drawn)	7.2*	9	0	0	56
O=C1/C(=C/c2ccc3c(c2)OCO3)Oc2cc(OCC(=O)N3CCC[C@H]3C(=O)O)ccc21	-4	-23	3	nt	10
CN(C)c1ccc(Cl)cc1N	69*	-1	3	0	-15
COc1ccc(CC(=O)OCC(=O)NC2CCCC(C)C2C)cc1 (stereo not drawn)	nt	-2	1	nt	nt
Cc1cc(O)c(C=O)c2c1C(=O)Oc1c(CO)c(O)c3c(c1O2)C(O)OC3=O (stereo not drawn)	108*	24	72*	0	85*
COCCN1C(=O)N[C@H](c2cccc(C(F)(F)F)c2)C(C(=O)OC)=C1C	6	nt	nt	0	14
C=CCNC(=O)c1onc(CSc2ccc(F)c(F)c2)c1C(=O)O	1	-12	1	3.1*	21
CC1(C(=O)NNC(=O)c2ccc(=O)oc2)CC1Br (stereo not drawn)	82	-7	2	0	83*
Cc1cc(C)c2nc(-c3ccccn3)cc(C(=O)NCc3cc(C)n(C)n3)c2c1	-2	4	1	1	8
NC(=O)CC1C(=O)N(c2ccccc2)C(=S)N1NC(=O)c1ccccc1 (stereo not drawn)	6	3	1	nt	6
CCCCCCn1c(-c2cccs2)n[nH]c1=S	+	14	0	0	55*
Cc1ccc(C(=O)O)cc1NC(=S)NC(=O)c1ccc(-c2ccc(Cl)cc2)o1	-5	51*	0	2	5
COc1cc(CNc2ccc(N3CCCCC3)cc2)ccc1OCC(=O)NC(C)(C)C	-10	14	0	nt	-8
O=C(NC1CCNCC1)C1CCCCC1	-15	-12	0	nt	8
CCOC(=O)c1c(C)oc2c1c(C=NCc1ccccn1)c(O)c1ccccc12	121*	5	nt	-1	116*
COC(=O)CCC(=O)OC1(C)C(=O)C=C2C=C(C3CC3)N(Cc3ccco3)C=C2C1=O (stereo not drawn)	88*	30	1	nt	53*
COc1ccc(NS(=O)(=O)c2cccc(C(=O)NNC(=O)c3cc(S(N)(=O)=O)ccc3OC)c2)cc1	nt	3	0	nt	nt
CC(/C=C/c1ccco1)=N/NC(=O)c1ccc(C)nc1	0	-1	1	1	-8
O=C(CSc1nnc(-c2ccco2)c(-c2ccco2)n1)c1ccccc1	110*	22	4	0	101*
